Results with a measured potency or affinity are listed apart.
Legend:
[1] = test system: Klebsiella pneumoniae; settings: Concentration 32 ug.mL-1; ASSAY_TEST Inhibition of Bacterial Growth; detection method Absorption (OD600); MEDIA CAMHB; plate type 384well; NBS; CORNING #3640; time 18 hr
[2] = test system: Candida albicans; settings: 32 ug/mL
[3] = test system: Cryptococcus neoformans; settings: Concentration 32 ug.mL-1; ASSAY_TEST Inhibition of Fungal Growth; detection method Resazurin; Absorption (OD600-OD570); plate type 384well; NBS; CORNING #3640

**Q.** What does the source list for `Cc1ccc(CCNC(=O)c2ncc([N+](=O)[O-])n2C)cc1`?
**A.** Inhibition [1]: 27.87%; Inhibition [2]: 12.1%; Inhibition [3]: -8.7%

**Q.** How did the Inhibition [1] turn out when `Cn1c([N+](=O)[O-])cnc1C(=O)N1CCCC1` was run?
**A.** The Inhibition was 30.2%.

**Q.** And the Inhibition [2]?
**A.** The Inhibition was 7.94%.

**Q.** And the Inhibition [3]?
**A.** The Inhibition was -19.05%.

**Q.** For `Cn1c([N+](=O)[O-])cnc1C(=O)NC1CC1`, which Inhibition [1] is on record?
**A.** The Inhibition was 0.14%.

**Q.** What about the Inhibition [2] of the same compound?
**A.** The Inhibition was 5.96%.

**Q.** And the Inhibition [3]?
**A.** The Inhibition was -21.85%.

**Q.** Which Inhibition [1] does the source give for `Cn1c([N+](=O)[O-])cnc1C(=O)NCc1cccc(OC(F)(F)F)c1` here?
**A.** The Inhibition was 27.4%.

**Q.** And the Inhibition [2]?
**A.** The Inhibition was 11.6%.

**Q.** What about the Inhibition [3] of the same compound?
**A.** Its Inhibition is -18.54%.

**Q.** Which results are given for `Cn1c([N+](=O)[O-])cnc1C(=O)NCc1ccccn1.O=C(O)C(F)(F)F`?
**A.** Inhibition [1]: 22.41%; Inhibition [2]: 4.77%; Inhibition [3]: -18.89%

**Q.** With `CN(C)C(=O)c1ncc([N+](=O)[O-])n1C` as the compound, how does the Inhibition [1] read?
**A.** Its Inhibition is 22.37%.

**Q.** What about the Inhibition [2] of the same compound?
**A.** The Inhibition was 10.4%.

**Q.** And the Inhibition [3]?
**A.** The Inhibition was -8.01%.

**Q.** What does the source list for `CC(NC(=O)c1ncc([N+](=O)[O-])n1C)c1ccc(F)cc1` (stereo not given)?
**A.** Inhibition [1]: 14.44%; Inhibition [2]: 6.03%; Inhibition [3]: -25.7%

**Q.** With `Cn1c([N+](=O)[O-])cnc1C(=O)NCc1ccc(F)cc1` as the compound, how does the Inhibition [1] read?
**A.** The Inhibition was 15.94%.

**Q.** And the Inhibition [2]?
**A.** The Inhibition was 7.55%.

**Q.** What about the Inhibition [3] of the same compound?
**A.** Its Inhibition is -24.39%.

**Q.** Which results are given for `Cn1c([N+](=O)[O-])cnc1C(=O)NCc1ccc(OC(F)(F)F)cc1`?
**A.** Inhibition [1]: 21.15%; Inhibition [2]: 21.3%; Inhibition [3]: 2.62%

**Q.** Which results are given for `Cn1c([N+](=O)[O-])cnc1C(=O)N1CCOCC1`?
**A.** Inhibition [1]: 22.51%; Inhibition [2]: 14.1%; Inhibition [3]: -21.61%

Reference: ChEMBL document CHEMBL4513134, “CO-ADD screening of University of Queensland (Australia) compounds” (2021)
